This is part of a sample that, as a whole, favours compounds with a hit. Of some 83,000 tested, about 20% had one in any assay.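 Assay: single dose, 48 h. Readout: percent growth (0 = no net growth; negative = cell death). Active: <10.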 A number with no mark means an inactive call.
System: MDA-MB-468 breast
Experiment: NCI-60 one-dose screen, 48 h (100 = growth as untreated, 0 = no growth, -100 = all killed)
Conditions: 10 µM unless noted

COc1cc2c(c(OC)c1OC)CCC(c1cccc(C(=O)Nc3cccc(Br)c3)c1)O2 (stereo not drawn)
growth: 58.6%

COC[C@@H](C)n1c(C2CCOCC2)nc2c1C1C=C(OC)C(c3c(C)noc3C)=CC1N=C2 (stereo partly drawn)
growth: 32.4%

O=C1C=CC2(NN=C(c3ccccc3)N2c2cccc(Cl)c2)C(Cl)=C1 (stereo not drawn)
growth: 71.7%
